Hit rate of the full screen: of about 5,500 compounds, about 2,000 (36%) were called active. About 18% were inconclusive and are not listed. Cut-off read from the data, not from the text of the source: active = normalized growth mostly below about 0.91 (no sharp cut-off); inconclusive = no clear call, values can overlap the other calls; inactive = mostly above about 0.92. Some of the results follow.
Assay: chemical genetic growth profiling, strain panel (AID 1159580);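 note: tested at 20 µM; growth read once vehicle control cultures reached saturation at 30 °C; 1 = growth at the plate median or of vehicle wells; lower values mean less growth of the strain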
Settings: S. cerevisiae deletion strains, growth OD

Measured: normalized growth

CCOC(=O)c1[nH]c(Cc2[nH]c(C(=O)OCC)c(C)c2C)c(C)c1C
inactive: locus YAL013W, strain DEP1, hits give low values 1 | locus YBR229C, strain ROT2, hits give low values 1.02 | locus YCL061C, strain MRC1, hits give low values 1.02 | locus YDL101C, strain DUN1, hits give low values 1.03 | locus YDL134C, strain PPH21, hits give low values 1.01 | locus YDR150W, strain NUM1, hits give low values 0.978 | locus YEL061C, strain CIN8, hits give low values 1.01 | locus YGR078C, strain PAC10, hits give low values 1.02 | locus YHR030C, strain SLT2, hits give low values 1.06 | locus YHR087W, strain rtc3, hits give low values 1.01 | locus YJR043C, strain POL32, hits give low values 1.04 | locus YKL190W, strain CNB1, hits give low values 1.01 | locus YLR039C, strain RIC1, hits give low values 0.981 | locus YLR058C, strain SHM2 (second series), hits give low values 1.02 | locus YLR085C, strain ARP6, hits give low values 1.01 | locus YLR262C, strain YPT6, hits give low values 0.981 | locus YML094W, strain GIM5, hits give low values 0.988 | locus YMR219W, strain ESC1, hits give low values 1.01 | locus YMR263W, strain SAP30, hits give low values 1.02 | locus YMR307W, strain GAS1, hits give low values 0.948 | locus YNL153C, strain GIM3, hits give low values 1.02 | locus YNL298W, strain CLA4 (second series), hits give low values 1.04 | locus YNL322C, strain KRE1, hits give low values 1 | locus YNR030W, strain Alg12, hits give low values 1.04 | locus YPL055C, strain LGE1, hits give low values 0.994 | locus YPL241C, strain CIN2, hits give low values 1.01 | locus YPR135W, strain CTF4, hits give low values 1.08
